# LmPK inh: blocks Leishmania mexicana pyruvate kinase activity; purified LmPK, Kinase-Glo ATP luminescence, 1 h; 290,000 compounds, 0.37% hits; Potency, µM (top dose mostly 57.5 µM), for the others: at the top dose activity change, negative = inhibition, most hits filed as inhibitors; Q27686
#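 In 50 mM imidazole pH 7.2 with 7 mM MgCl2, LmPK (0.1 nM) turned over PEP (0.5 mM) and ADP (0.1 mM) for 1 h at room temperature. Luciferase read-out of ATP.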
# Sm TGR block: blocks Schistosoma mansoni thioredoxin glutathione reductase; purified TGR, DTNB reduction, TNB absorbance 405 nm; Potency, µM (series often up to 114 µM), for inactives: top-dose activity change, negative = inhibition, hits mostly inhibitors; 360,000 compounds, 3% hits; AID 485364; further: nearly all actives have a fitted effect of over 60% in size
#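 TGR 20 nM + NADPH 100 uM (dispensed conc.), cpd preinc 15 min RT; start with NADPH (500 uM addition) then DTNB (15 mM addition). Kinetic TNB absorbance, 405 nm filter. Four-parameter Hill fit across titration.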
# TbPYK inhibitor: inhibitors of Trypanosoma brucei pyruvate kinase | Q57TT1 | TbPYK enzyme, Kinase-Glo Plus ATP luminescence, 45 min | Potency, µM (series often up to 76.8 µM), inactives show at the highest dose activity, negative = inhibition, usual class: inhibitors | 410,000 compounds, 0.12% hits | AID 624173; further: nearly all actives have a fitted effect of over 50% in size
#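 TbPYK + substrate in 50 mM TEA pH 7.2, 100 mM KCl, 10 mM MgCl2, 0.05% BSA, 0.01% Tween-20; cpd pinned; ADP 130 uM final; 45 min RT; Kinase-Glo Plus 10 min; luminescence endpoint.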
# RE007 growth inh: less growth of the S. pombe RE007 Vpr strain. S. pombe RE007 Vpr strain, BacTiter-Glo ATP luminescence, 24 h. Potency, µM (series often up to 92.2 µM), for the others: top-dose activity change, negative = less growth, actives largely listed as inhibitors. 360,000 compounds, 0.21% hits; active means well fitted falling curve with a large enough effect; inconclusive means small, poorly fitted or top-dose-only effect; inactive means no such curve, though single readings can be large or run the other way; further: nearly all actives have a fitted effect of over 50% in size
#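 Fission yeast RE007 carrying one integrated HIV-1 vpr copy, seeded at OD 0.01 in PMG+AL medium with 23 nL pinned compound. Grown 24 h at 30 degrees; viability read by BacTiter-Glo luminescence after 5 min.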
# Giardia FBPA inh: Giardia lamblia aldolase inhibition; AID 2451; 290,000 compounds, 0.71% hits; Potency, µM (highest dose often 59.6 µM), without a hit: at the top dose activity, negative = inhibition, actives largely listed as inhibitors; purified Giardia FBPA; further: nearly all actives have a fitted effect of over 55% in size
# Target sequence (A8B2U2 whole entry, looked up): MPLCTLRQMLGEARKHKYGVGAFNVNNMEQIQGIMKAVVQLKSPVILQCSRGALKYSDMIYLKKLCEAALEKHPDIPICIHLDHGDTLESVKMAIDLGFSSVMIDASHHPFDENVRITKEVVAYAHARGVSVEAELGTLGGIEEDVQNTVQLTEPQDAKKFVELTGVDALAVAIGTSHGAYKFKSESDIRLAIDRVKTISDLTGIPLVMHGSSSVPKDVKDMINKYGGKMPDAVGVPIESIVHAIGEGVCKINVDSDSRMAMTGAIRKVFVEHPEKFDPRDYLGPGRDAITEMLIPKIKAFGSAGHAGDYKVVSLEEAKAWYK
#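 40 nM FBPA preincubated 10 min at RT with compound (up to 57.5 uM final), then substrate plus GAPDH/TPI/NAD/arsenate coupling and diaphorase/resazurin added. Fluorescence read after 20 min at RT, 525/598 nm.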
# An asterisk follows results filed as active; ? = inconclusive; nt = not tested or not shown; [ ] = another dose, or the depositor's remark. Rows were chosen to be rich in hits. Some 3.3% of all compounds tested hit in one or more screens of this group. Unless noted, the call rests on the fitted dose curve; in most records, active means well fitted curve in the direction sought with a large enough effect; inconclusive means small, poorly fitted or top-dose-only effect, or another doubt; inactive means no such curve, though single readings can be large; an effect the other way counts as inactive or inconclusive. On the % scale 0 is the no-effect control and ±100 the full control effect; potency means the concentration at half of the fitted maximal effect.
SMILES,LmPK inh,Sm TGR block,TbPYK inhibitor,RE007 growth inh,Giardia FBPA inh
CCN1/C(=C/C(C)=C/c2sc3ccccc3[n+]2CC)Sc2ccccc21,-14%,-24%,?,7.1µM*,-8%
Cc1cc(SCC(=O)OCC(=O)N2CCN(C(=O)c3ccco3)CC2)c(C)cc1Br,5%,?,?,-5%,-2%
Cc1[nH]nc(SCC(=O)N2CCCCCC2)c1[N+](=O)[O-],2%,9%,-9%,-1%,1%
Cn1c(C(=O)N2CCCC2)cc2c(=O)n(C)c3ccccc3c21,2%,-14%,4%,2%,-11%
COc1ccc(/C=C(/NC(=O)c2cccs2)C(=O)NCc2ccco2)cc1OC,0%,7%,8%,-7%,16%
Cn1c(=O)c2c(-c3ccccc3)n(-c3ccc(N)cc3)cc2n(C)c1=O,nt,nt,4%,-7%,nt
O=C(NCCc1ccc(F)cc1)C(=O)NCC(c1cccs1)S(=O)(=O)c1cccs1 (stereo unspecified),nt,?,2%,nt,nt
CCOc1ccc(Nc2cc(=O)n(C)c(=O)n2C)cc1,-2%,1%,5%,8%,-5%
NC1=CC(=O)c2cccc3cccc1c23,-2%,-35%,nt,nt,20µM*
Cc1c(N=Nc2ccc(O)cc2)c(=O)n(-c2ccccc2)n1C,1%,-1%,2%,10%,0%
CCOc1ccc(NC(=O)CN2CCC(NC(=O)C3CCCCC3)CC2)cc1,-2%,5%,nt,nt,3%
O=C(NCC(c1ccco1)N1CCOCC1)c1c(F)cccc1F (stereo unspecified),nt,8%,-4%,-4%,nt
O=C(NCc1ccco1)/C(=C/C=C/c1ccccc1)NC(=O)c1ccco1,1%,25µM*,0%,4%,-6%
CC(C)(C)c1ccc(CN2N=Nc3ccccc3S2(=O)=O)cc1,-13%,13µM*,0%,6%,?
COc1ccc(C(C)=O)cc1COC(=O)c1cc(C)oc1C,0%,?,0%,0%,1%
O=C(Nc1cc(Cl)ccc1-n1cncn1)c1cn2ccccc2n1,nt,-11%,3%,-10%,nt
COc1ccc(Nc2nnc(SCC(=O)N(CC(C)C)C3CCS(=O)(=O)C3)s2)cc1 (stereo unspecified),nt,nt,1%,?,nt
CCn1cc(C(=O)O)c(=O)c2cc(Br)ccc21,-1%,0%,0%,-6%,19%
O=C(O)c1ccccc1C(=O)NNc1cccc(Cl)n1,-5%,-9%,-1%,0%,-6%
COc1cc(OC)c(OC)cc1/C=N/Nc1ccc(Cl)nn1,1%,8%,2%,-15%,-16%
COC(=O)CCCC1=CC2=C(c3ccccc3)C(=O)C(C)(OC(=O)C3CCCC3)C(=O)C2=CN1Cc1ccco1 (stereo unspecified),-2%[11.5 µM],22µM*,-3%,0%,?
Cc1cccc(NC(=O)CN2C(=O)N/C(=C/c3ccc(C)o3)C2=O)c1,11%,50µM*,?,-13%,-24%
c1cncc(CNc2ncnc3ccc(-c4ccc5c(c4)OCO5)cc23)c1,nt,16%,1%,nt,nt
c1ccc(-c2nc3ccccc3s2)nc1,11µM*,-9%,-4%,-17%,-1%
COc1ccc(C2C(O)C(c3c[nH]c4ccccc34)=NN2C(=O)CCl)cc1 (stereo unspecified),2%,8.9µM*,-7%,3%,-11%
SMILES,LmPK inh,Sm TGR block,TbPYK inhibitor,RE007 growth inh,Giardia FBPA inh
Cc1ccc2nc(N(Cc3cccnc3)C(=O)c3cccs3)sc2c1,nt,1%,-4%,nt,nt
O=C(O)c1ccc(/C=N/NC(=O)c2cc3ccccc3cc2O)cc1,nt,nt,4%,-1%,nt
Cc1nc(Nc2ccccc2)sc1-c1ccccc1,-9%,1%,-5%,35µM*,-16%
COC(=O)CCCC1=CC2=C(c3ccccc3)C(=O)C(C)(OC(=O)C3CCCC3)C(=O)C2=CN1CCCCO (stereo unspecified),-8%[11.5 µM],41%,-3%,-14%,?
O=C(/C=C/c1ccccc1Cl)Nc1cccc(O)c1,-11%[11.5 µM],4%,-6%,-18%,-20%
C/C=C1/C[C@@H](C)[C@](O)(CO)C(=O)OCC2=CCN3CC[C@@H](OC1=O)C23 (stereo partly specified),nt,nt,nt,nt,-3%
O=C1CC(c2ccco2)CC(O)=C1C=Nc1ccccc1-c1ccccc1 (stereo unspecified),0%,-20%,8%,?,-1%
CC(=O)Nc1ccc(S(=O)(=O)NCc2ccc3[nH]c(C)cc3c2)cc1,0%,?,6%,-2%,-13%
O=C(CCNc1cccc(Cl)c1)c1ccco1,-2%,11µM*,0%,-30%,-4%
CSc1nnc(C)c(=O)n1COC(=O)/C=C/c1ccc2c(c1)OCO2,0%[11.5 µM],25µM*,-4%,12%,2%
Cc1cccc(NC(=O)c2ccc([N+](=O)[O-])s2)n1,1%,0%,1%,16µM*,-19%
CC(C)(C)NC(=O)C(c1ccncc1)N(Cc1cccs1)C(=O)Cn1nnc(-c2cccs2)n1 (stereo unspecified),7%,50µM*,-2%,-5%,-18%
CCN(CC)C(=O)c1ccc2c(c1)C1C(Cl)C(Sc3ccccc3[N+](=O)[O-])CC1C(C(=O)O)N2 (stereo unspecified),?,3.2µM*,-26%,-2%,-23%
COC(=O)[C@@H]1C[C@@]2(O)[C@@H](O)[C@@H](O)[C@@H](O)C[C@H]2N1Cc1ccc(Cl)cc1,-10%,40µM*,8%,2%,-1%
COc1ccc(N(CC(=O)Nc2cc(C)on2)S(=O)(=O)c2cc(C)ccc2C)cc1,0%,-14%,1%,3%,-6%
C(=N\n1cnnc1)/c1cccc(Oc2ccccc2)c1,-4%,-17%,12%,8%,0%
O=c1[nH]c2cc3c(cc2cc1C(c1nnnn1Cc1ccccc1)N1CCCCCC1)OCCO3 (stereo unspecified),16%,?,4%,-9%,-16%
COc1ccc(-c2cc(C(=O)OCC(=O)c3c(N)n(C)c(=O)n(C)c3=O)c3ccccc3n2)cc1,4%,0%,-1%,-13%,-4%
CC(C)CN1CCC(=O)N([C@H](CSc2ccc(Br)cc2)Cc2ccccc2)CC1,-3%,6.3µM*,4%,5%,0%
O=C1NC(c2ccccc2Br)=N/C1=C\c1ccco1,?,40µM*,-3%,?,-22%
CC(C)C(NC(=O)/C(=C/c1ccco1)NC(=O)c1ccc(Br)o1)C(=O)O (stereo unspecified),14%,35µM*,1%,2%,-19%
Oc1ccc(Br)cc1CNc1cccc2cccnc12,1%,-5%,-14%,?,-18%
